# Measured values from article PMC7862700, “An all-to-all approach to the identification of sequence-specific readers for epigenetic DNA modifications on cytosine”.
# Key:
# Test in all cases: DAPPL (digital affinity profiling via proximity ligation, sequencing); 10 mM Tris-HCl pH 7.5, 50 mM NaCl, 1 mM DTT, 4% glycerol, room temperature, 30 min; GST-TFs on glutathione beads, 16-mer random dsDNA library, 0.1% formaldehyde crosslink after washing; high values mean tight binding
# FEV = target: T1, FEV (Homo sapiens, UniProt Q99581 1-238); conditions: protein: recombinant; tags: N-terminal GST; dsDNA, one strand shown
# T1 sequence: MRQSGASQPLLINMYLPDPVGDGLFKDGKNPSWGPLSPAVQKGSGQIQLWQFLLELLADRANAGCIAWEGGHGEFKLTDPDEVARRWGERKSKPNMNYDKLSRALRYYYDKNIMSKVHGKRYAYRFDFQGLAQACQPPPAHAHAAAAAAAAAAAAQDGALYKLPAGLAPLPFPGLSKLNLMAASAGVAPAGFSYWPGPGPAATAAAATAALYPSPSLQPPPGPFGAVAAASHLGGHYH
# Method in brief: (§1)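 Yeast served to express human transcription factors as GST fusions, which were then captured on glutathione beads and labelled with DNA barcodes. Pooled with a tag-only sample, they were incubated with 200 nmole of a 16-mer random double-stranded DNA library for 30 min at room temperature in Tris/NaCl/DTT/glycerol buffer, washed, crosslinked with 0.1% formaldehyde, ligated by proximity, amplified by PCR and sequenced. Dividing each hexamer's read frequency for a factor by its frequency for the tag-only sample gives the binding signal.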
# ETV5 = ETV5 (Homo sapiens, UniProt P41161 1-510); conditions: protein: recombinant; tags: N-terminal GST; dsDNA, one strand shown
# Method in brief: as §1
# HSF1 = HSF1 (Homo sapiens, UniProt Q00613 1-529); conditions: protein: recombinant; tags: N-terminal GST; chain copies: 3; dsDNA, one strand shown
# Method in brief: as §1
# SPIC = target: T2, SPIC (Homo sapiens, UniProt Q8N5J4 1-248); conditions: protein: recombinant; tags: N-terminal GST; dsDNA, one strand shown
# T2 sequence: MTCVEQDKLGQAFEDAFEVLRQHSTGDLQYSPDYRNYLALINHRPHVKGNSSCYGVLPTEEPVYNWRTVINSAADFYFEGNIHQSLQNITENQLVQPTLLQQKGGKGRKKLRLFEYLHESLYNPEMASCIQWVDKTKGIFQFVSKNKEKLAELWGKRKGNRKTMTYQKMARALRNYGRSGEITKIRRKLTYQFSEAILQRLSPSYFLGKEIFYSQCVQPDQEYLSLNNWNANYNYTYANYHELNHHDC
# Method in brief: as §1
# ELF4 = ELF4 (Homo sapiens, UniProt Q99607 1-663); conditions: protein: recombinant; tags: N-terminal GST; dsDNA, one strand shown
# Method in brief: as §1
# ELK4 = target: T3, ELK4 (Homo sapiens, UniProt P28324-2 1-405); conditions: protein: recombinant; tags: N-terminal GST; dsDNA, one strand shown
# T3 sequence: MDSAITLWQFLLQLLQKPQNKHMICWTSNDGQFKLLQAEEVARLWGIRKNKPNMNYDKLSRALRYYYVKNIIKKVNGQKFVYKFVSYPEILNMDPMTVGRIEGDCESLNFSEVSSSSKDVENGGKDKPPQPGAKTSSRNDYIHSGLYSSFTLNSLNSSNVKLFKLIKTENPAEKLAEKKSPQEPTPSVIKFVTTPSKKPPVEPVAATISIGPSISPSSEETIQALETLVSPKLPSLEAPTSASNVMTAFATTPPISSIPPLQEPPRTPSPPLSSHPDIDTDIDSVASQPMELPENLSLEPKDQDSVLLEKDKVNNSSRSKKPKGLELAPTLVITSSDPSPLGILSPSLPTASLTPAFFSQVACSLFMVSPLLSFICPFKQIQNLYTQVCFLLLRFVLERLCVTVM
# Method in brief: as §1
# ETV2 = target: T4, ETV2 (Homo sapiens, UniProt O00321 1-342); conditions: protein: recombinant; tags: N-terminal GST; dsDNA, one strand shown
# T4 sequence: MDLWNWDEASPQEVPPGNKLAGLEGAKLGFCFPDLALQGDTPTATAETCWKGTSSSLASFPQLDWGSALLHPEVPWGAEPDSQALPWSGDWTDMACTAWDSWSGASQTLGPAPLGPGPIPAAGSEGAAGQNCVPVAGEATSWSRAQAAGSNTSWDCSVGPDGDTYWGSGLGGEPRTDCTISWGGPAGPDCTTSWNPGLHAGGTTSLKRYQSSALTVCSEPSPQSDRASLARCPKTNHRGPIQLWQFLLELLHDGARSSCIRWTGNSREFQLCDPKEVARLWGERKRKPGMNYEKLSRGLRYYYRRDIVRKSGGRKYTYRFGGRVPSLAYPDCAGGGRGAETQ
# Method in brief: as §1
# ELF3 = target: T5, ELF3 (Homo sapiens, UniProt P78545 1-371); conditions: protein: recombinant; tags: N-terminal GST; dsDNA, one strand shown
# T5 sequence: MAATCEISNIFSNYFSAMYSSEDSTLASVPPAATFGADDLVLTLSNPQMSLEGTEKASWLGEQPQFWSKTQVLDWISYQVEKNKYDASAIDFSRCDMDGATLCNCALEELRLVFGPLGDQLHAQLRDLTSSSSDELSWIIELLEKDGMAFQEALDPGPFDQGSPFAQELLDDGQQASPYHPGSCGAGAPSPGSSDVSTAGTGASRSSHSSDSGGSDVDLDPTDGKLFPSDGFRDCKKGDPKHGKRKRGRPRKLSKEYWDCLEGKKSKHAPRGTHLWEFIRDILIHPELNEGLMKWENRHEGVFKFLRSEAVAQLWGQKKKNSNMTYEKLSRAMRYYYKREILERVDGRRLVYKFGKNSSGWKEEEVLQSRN
# Method in brief: as §1
# CRX = CRX (Homo sapiens, UniProt O43186 1-299); conditions: protein: recombinant; tags: N-terminal GST; dsDNA, one strand shown
# Method in brief: as §1
# ETV1 = ETV1 (Homo sapiens, UniProt P50549 1-477); conditions: protein: recombinant; tags: N-terminal GST; dsDNA, one strand shown
# Method in brief: as §1
# Sequence of CRX (O43186 whole entry): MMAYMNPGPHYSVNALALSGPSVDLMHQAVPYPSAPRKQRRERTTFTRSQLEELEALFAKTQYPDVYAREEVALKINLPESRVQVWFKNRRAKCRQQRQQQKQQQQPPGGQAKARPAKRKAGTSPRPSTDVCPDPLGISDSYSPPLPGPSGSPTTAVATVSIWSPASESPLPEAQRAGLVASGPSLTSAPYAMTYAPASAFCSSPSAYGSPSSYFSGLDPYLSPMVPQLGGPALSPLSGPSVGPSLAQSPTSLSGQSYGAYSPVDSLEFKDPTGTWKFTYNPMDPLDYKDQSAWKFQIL
# Sequence of ETV5 (P41161 whole entry): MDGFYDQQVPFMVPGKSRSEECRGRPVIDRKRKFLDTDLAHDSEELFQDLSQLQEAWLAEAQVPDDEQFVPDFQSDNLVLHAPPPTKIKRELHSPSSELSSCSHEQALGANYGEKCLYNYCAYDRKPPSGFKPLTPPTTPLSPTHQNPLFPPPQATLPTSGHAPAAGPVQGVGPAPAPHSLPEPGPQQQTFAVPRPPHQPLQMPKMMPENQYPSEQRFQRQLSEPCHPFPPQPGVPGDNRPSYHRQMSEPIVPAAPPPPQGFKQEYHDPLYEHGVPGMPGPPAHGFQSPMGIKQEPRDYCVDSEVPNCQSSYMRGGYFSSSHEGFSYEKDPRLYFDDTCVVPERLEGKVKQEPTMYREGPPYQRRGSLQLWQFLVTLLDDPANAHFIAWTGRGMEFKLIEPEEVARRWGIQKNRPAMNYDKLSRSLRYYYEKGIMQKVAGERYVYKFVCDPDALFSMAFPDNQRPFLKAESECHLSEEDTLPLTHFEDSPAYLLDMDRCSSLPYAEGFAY
# Sequence of ELF4 (Q99607 whole entry): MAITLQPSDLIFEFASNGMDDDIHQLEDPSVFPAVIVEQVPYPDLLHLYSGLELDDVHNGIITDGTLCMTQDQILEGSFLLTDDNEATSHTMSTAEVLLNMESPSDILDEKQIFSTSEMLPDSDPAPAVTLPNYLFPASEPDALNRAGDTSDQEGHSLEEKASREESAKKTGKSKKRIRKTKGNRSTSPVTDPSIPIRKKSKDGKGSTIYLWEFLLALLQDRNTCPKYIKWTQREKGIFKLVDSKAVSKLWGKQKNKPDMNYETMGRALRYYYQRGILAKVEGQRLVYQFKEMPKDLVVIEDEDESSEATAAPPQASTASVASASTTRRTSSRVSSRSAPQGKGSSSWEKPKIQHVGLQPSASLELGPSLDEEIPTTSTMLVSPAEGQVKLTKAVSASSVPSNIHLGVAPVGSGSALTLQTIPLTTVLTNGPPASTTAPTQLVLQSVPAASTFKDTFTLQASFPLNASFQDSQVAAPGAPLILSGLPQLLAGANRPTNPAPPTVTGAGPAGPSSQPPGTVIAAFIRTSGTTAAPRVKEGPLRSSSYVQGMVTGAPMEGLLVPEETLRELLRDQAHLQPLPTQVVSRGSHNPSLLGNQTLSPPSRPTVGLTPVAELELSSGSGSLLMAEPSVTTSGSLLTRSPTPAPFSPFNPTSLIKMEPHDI
# Sequence of HSF1 (Q00613 whole entry): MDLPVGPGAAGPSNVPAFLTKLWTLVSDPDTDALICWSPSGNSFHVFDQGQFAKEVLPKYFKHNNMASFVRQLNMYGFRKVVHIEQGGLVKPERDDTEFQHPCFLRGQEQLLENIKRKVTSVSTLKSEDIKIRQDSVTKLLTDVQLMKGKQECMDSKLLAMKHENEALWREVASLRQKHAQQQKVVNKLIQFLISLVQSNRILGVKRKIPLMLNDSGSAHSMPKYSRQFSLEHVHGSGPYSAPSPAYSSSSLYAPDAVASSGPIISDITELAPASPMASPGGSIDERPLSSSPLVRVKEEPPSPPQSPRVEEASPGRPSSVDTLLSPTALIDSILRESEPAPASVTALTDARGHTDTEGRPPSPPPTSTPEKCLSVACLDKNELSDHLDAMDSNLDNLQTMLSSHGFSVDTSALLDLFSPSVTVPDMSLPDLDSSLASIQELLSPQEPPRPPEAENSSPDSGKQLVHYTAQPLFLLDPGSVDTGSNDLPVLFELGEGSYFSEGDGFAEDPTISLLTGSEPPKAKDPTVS
# Sequence of ETV1 (P50549 whole entry): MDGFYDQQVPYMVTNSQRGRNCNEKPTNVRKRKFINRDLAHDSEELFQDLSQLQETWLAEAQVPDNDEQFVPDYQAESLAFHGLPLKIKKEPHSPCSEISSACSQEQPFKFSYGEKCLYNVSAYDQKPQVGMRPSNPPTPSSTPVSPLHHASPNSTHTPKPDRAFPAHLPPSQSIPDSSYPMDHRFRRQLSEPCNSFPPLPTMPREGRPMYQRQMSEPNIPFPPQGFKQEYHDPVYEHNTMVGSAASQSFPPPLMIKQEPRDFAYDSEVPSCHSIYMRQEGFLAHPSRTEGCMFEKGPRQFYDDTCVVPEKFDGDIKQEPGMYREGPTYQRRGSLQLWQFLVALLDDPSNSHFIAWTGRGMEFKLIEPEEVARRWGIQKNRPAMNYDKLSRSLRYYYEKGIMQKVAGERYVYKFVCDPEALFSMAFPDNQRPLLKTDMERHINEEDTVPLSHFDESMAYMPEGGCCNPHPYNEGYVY
Sequence,binding signal (FEV),binding signal (ETV5),binding signal (HSF1),binding signal (SPIC),binding signal (ELF4),binding signal (ELK4),binding signal (ETV2),binding signal (ELF3),binding signal (CRX),binding signal (ETV1)
ACCCAT,"1.17 fold enrichment (6-mer frequency, TF over GST control)","1.25 fold enrichment (6-mer frequency, TF over GST control)","1.05 fold enrichment (6-mer frequency, TF over GST control)","1.15 fold enrichment (6-mer frequency, TF over GST control)","1.25 fold enrichment (6-mer frequency, TF over GST control)","1.17 fold enrichment (6-mer frequency, TF over GST control)","1.18 fold enrichment (6-mer frequency, TF over GST control)","1.23 fold enrichment (6-mer frequency, TF over GST control)","1.06 fold enrichment (6-mer frequency, TF over GST control)","1.19 fold enrichment (6-mer frequency, TF over GST control)"
TACCTC,"1.22 fold enrichment (6-mer frequency, TF over GST control)","1.14 fold enrichment (6-mer frequency, TF over GST control)","1.07 fold enrichment (6-mer frequency, TF over GST control)","1.4 fold enrichment (6-mer frequency, TF over GST control)","1.21 fold enrichment (6-mer frequency, TF over GST control)","1.36 fold enrichment (6-mer frequency, TF over GST control)","1.24 fold enrichment (6-mer frequency, TF over GST control)","1.27 fold enrichment (6-mer frequency, TF over GST control)","1.19 fold enrichment (6-mer frequency, TF over GST control)","1.29 fold enrichment (6-mer frequency, TF over GST control)"
GCTCCC,"1.28 fold enrichment (6-mer frequency, TF over GST control)","1.39 fold enrichment (6-mer frequency, TF over GST control)","1.07 fold enrichment (6-mer frequency, TF over GST control)","1.16 fold enrichment (6-mer frequency, TF over GST control)","1.32 fold enrichment (6-mer frequency, TF over GST control)","1.4 fold enrichment (6-mer frequency, TF over GST control)","1.32 fold enrichment (6-mer frequency, TF over GST control)","1.35 fold enrichment (6-mer frequency, TF over GST control)","1.04 fold enrichment (6-mer frequency, TF over GST control)","1.24 fold enrichment (6-mer frequency, TF over GST control)"
ATCTAG,"1.04 fold enrichment (6-mer frequency, TF over GST control)","1 fold enrichment (6-mer frequency, TF over GST control)","2.66 fold enrichment (6-mer frequency, TF over GST control)","1.19 fold enrichment (6-mer frequency, TF over GST control)","1.09 fold enrichment (6-mer frequency, TF over GST control)","1.27 fold enrichment (6-mer frequency, TF over GST control)","1.06 fold enrichment (6-mer frequency, TF over GST control)","1.24 fold enrichment (6-mer frequency, TF over GST control)","1.7 fold enrichment (6-mer frequency, TF over GST control)","1.03 fold enrichment (6-mer frequency, TF over GST control)"
